High-throughput results (PubChem)
VACV Venus inh: qHTS for Stage-Specific Inhibitors of Vaccinia Orthopoxvirus: Venus Reporter Primary qHTS | Vaccinia virus Venus reporter expression, fluorescence | Potency, µM (titrated, usually from 36.5 µM), without a hit: at the top dose activity change, negative = inhibition, usual class: inhibitors | 0.46% of 330,000 active; calls by dose curve; tested in A549 cells; further: potency means the concentration at half of the fitted maximal effect; nearly all actives have a fitted effect of over 30% in size
FMDV antiviral: High Throughput Screening for Foot and Mouth Disease Virus Antivirals | FMDV antiviral cell-based qHTS | 1.2% of 410,000 active | Potency, µM (highest dose often 57.9 µM), inactives show at the highest dose activity change, negative = inhibition, usual class: inhibitors | AID 1159524, 2015; calls by dose curve; tested in HEK293T cells; further: read-out not given here; potency means the concentration at half of the fitted maximal effect; nearly all actives have a fitted effect of over 45% in size
HCMV inh: qHTS Assay for inhibitors of the human cytomegalovirus (HCMV) | activity change, negative = inhibition, % at 57.5 µM | HFF cells, HCMV-luciferase reporter, 72 h; stronger effect = lower value | 4.5% of 410,000 active | AID 1259415, 2018; in the data active means activity change below about -60%; inconclusive means no clear call, values can overlap the other calls; inactive means above about -39%
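Compounds were evaluated in HFFs infected with an HCMV luciferase reporter virus (MOI 1 PFU/cell). Luciferase in lysates collected 72 h post infection served as the replication measure.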
Giardia FBPA inh: qHTS Assay for Inhibitors of Fructose-1,6-bisphosphate Aldolase from Giardia Lamblia | A8B2U2 | purified Giardia FBPA | Potency, µM (series often up to 59.6 µM), inactives show top-dose activity, negative = inhibition, hits mostly inhibitors | 0.71% of 290,000 active | AID 2451, 2010; further: potency means the concentration at half of the fitted maximal effect; nearly all actives have a fitted effect of over 55% in size
Target sequence (A8B2U2 whole entry, looked up): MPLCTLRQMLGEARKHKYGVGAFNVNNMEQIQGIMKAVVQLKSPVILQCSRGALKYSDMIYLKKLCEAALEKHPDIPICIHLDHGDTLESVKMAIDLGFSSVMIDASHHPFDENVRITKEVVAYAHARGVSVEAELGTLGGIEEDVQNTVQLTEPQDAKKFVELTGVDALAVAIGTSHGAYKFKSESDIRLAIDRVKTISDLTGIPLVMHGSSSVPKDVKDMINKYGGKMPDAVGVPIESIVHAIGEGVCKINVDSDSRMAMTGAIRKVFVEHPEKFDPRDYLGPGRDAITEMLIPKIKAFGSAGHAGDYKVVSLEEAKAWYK
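Giardia FBPA (40 nM reagent) was preincubated 10 min at RT with compound (up to 57.5 uM final), then substrate plus GAPDH/TPI/NAD/arsenate coupling system with diaphorase/resazurin was added; resorufin fluorescence (525/598 nm) was read after 20 min.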
HCV inh: qHTS Assay for Inhibitors of Hepatitis C Virus (HCV) | 3.4% of 340,000 active | Huh7.5.1 HCVcc-Cre infection, luciferase reporter, 44 h | Potency, µM (top dose mostly 41.8 µM), inactives show at the highest dose activity change, negative = inhibition, usual class: inhibitors; further: potency means the concentration at half of the fitted maximal effect
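Compounds are dispensed onto cells plated 4 h earlier at 1,000 per well, with HCVcc-Cre virus (about 0.5 moi) added next. Following 44 h of culture, luminescent signal is measured for 15 sec after 15 min with substrate at room temperature.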
Vaccinia mCherry: qHTS for Stage-Specific Inhibitors of Vaccinia Orthopoxvirus: mCherry Reporter Primary qHTS; Potency, µM (highest dose often 36.5 µM), without a hit: at the highest dose activity change, negative = inhibition, actives largely listed as inhibitors; Vaccinia virus mCherry reporter infection, fluorescence; 0.63% of 310,000 active; calls by dose curve; tested in A549 cells; further: potency means the concentration at half of the fitted maximal effect; nearly all actives have a fitted effect of over 35% in size
* = called active by the depositor; i = inactive; ? = inconclusive; nt = not tested or not shown; ! = repeats disagree. Most compounds without a hit are left out; they make up all but 7.5% or so of the library. Unless noted, the call rests on the fitted dose curve; in most records, active means well fitted curve in the direction sought with a large enough effect; inconclusive means small, poorly fitted or top-dose-only effect, or another doubt; inactive means no such curve, though single readings can be large; an effect the other way counts as inactive or inconclusive. On the % scale 0 is the no-effect control and ±100 the full control effect.

SMILES	VACV Venus inh	FMDV antiviral	HCMV inh	Giardia FBPA inh	HCV inh	Vaccinia mCherry
CCOc1ccc(NC(=O)NC(C)c2c(-n3cccc3)sc3c2CCN(CC)C3)cc1 (stereo not drawn)	-11%	10%	-79*	nt	nt	-7%
Cc1cccc(NC(=O)CCCCCn2c(=O)[nH]c3ccsc3c2=O)c1	-4%	45%	30	nt	nt	5%
Cc1ccc(CSc2nc3ccncc3[nH]2)cc1	-6%	10µM*	97	-13%	-7%	-10%
CCc1ccc(NC(=O)C(=O)NCCc2sc3nc(-c4ccc(OC)cc4)nn3c2C)cc1	-8%	-9%	-64*	nt	nt	i
CCN(Cc1ccccc1OC)CC1CCCN(CCc2cccc(OC)c2)C1 (stereo not drawn)	-17%	-16%	42	2%	?	-19%
COc1ccc(C(=O)NC(=S)Nc2ccc(S(N)(=O)=O)cc2)cc1	13%	26%	35	?	12%	i
CCOC(=O)c1c(-c2ccccc2)[nH]c2ccc(C)cc12	nt	nt	-16	nt	nt	nt
CCOC(=O)C1=C[C@@H](C(C)(C)C)N(S(=O)(=O)c2ccc(C)cc2)[C@H]1c1ccc(C)cc1	-5%	?	-76*	nt	nt	2%
COc1ccc(-n2nc(C(=O)Nc3ccc(OC)c(OC)c3)c3c4ccccc4n(C)c3c2=O)cc1	-19%	-16%	-64*	0%	?	i
Cc1ccc(C)c(NC(=O)/C(C#N)=C/c2cn(CC(=O)NCc3ccco3)c3ccccc23)c1	-12%	-8%	-100*	0%	?	i
CC(C)c1ccc(NC(=S)NC2CCCCCC2)cc1	-21%	45%	18	-1%	-3%	i
CN(C)S(=O)(=O)c1cccc(NC(=O)C2CCN(S(=O)(=O)c3cccs3)CC2)c1	-28%	-15%	-11	nt	?	-17%
CC1(C)S[C@@H]2C(C(=O)O)NC(=O)N2C1C(=O)O (stereo partly drawn)	-21%	nt	nt	nt	nt	i
CC1CCN(C(=O)CSc2nc3c(c(=O)n2C)SC(C)C3)CC1 (stereo not drawn)	-9%	-18%	1	nt	-21%	-17%
CCN1C(=O)c2ccccc2Sc2ccc(NC(=O)N3CCN(c4cc(C)ccc4C)CC3)cc21	-22%	-24%	-61*	nt	nt	-27%
C#CCN(C[C@@H]1[C@@H](OC(=O)NC2CC2)[C@@H](OC(=O)NC2CC2)CN(C(=O)OC(C)C)N1C(=O)OC(C)C)S(=O)(=O)c1ccc(C)cc1	-25%	-1%	2	nt	nt	-9%
COc1ccc(CCC(=O)Nc2cc3c4c(c2)CCC(=O)N4CCC3)cc1	-10%	-15%	-7	nt	-9%	-2%
COc1ccc(CNC(=O)C(c2ccc(C)cc2)N(Cc2cccs2)C(=O)c2ccc3c(c2)OCCO3)cc1 (stereo not drawn)	-26%	?	?	-2%	11µM*	-18%
CCCC(=O)N/C(N)=N/c1nc(C)c2ccccc2n1	-47%	-3%	-9	-13%	?	-16%
COc1ccc(-n2ccc(-c3nn(-c4cccc(C(F)(F)F)c4)ccc3=O)n2)cc1	?	-32%	-11	-19%	?	nt
COc1ccc(OC)c(CC2C(=O)Nc3ccc(Br)cc32)c1 (stereo not drawn)	-27%	13µM*	-90*	nt	nt	-18%
O=c1c2cc([N+](=O)[O-])ccc2sn1-c1ccccc1	-18%	52%	31	nt	nt	-6%
CCOC(=O)c1cnc(SCC(=O)Nc2cc(OC)cc(OC)c2)nc1N	nt	0%	-60*	5%	?	nt
Cc1ccc(S(=O)(=O)Nc2ccc3c(c2)C(=O)N([C@H](C)CO)C[C@H](C)[C@@H](CN(C)C(=O)NC2CCCCC2)OCCCC[C@@H](C)O3)cc1	?	-30%	-63*	nt	nt	-26%
CCCCOc1ccc(C(=O)NCc2cn3cccc(C)c3n2)cc1	-7%	-15%	8	nt	nt	-5%
SMILES	VACV Venus inh	FMDV antiviral	HCMV inh	Giardia FBPA inh	HCV inh	Vaccinia mCherry
COc1ccc(OC)c(NC(=O)Nc2ccc3c(c2)OCO3)c1	nt	13%	-10	-7%	-21%	nt
CCc1ccccc1NC(=O)CN1CCN(C(=O)CNC(=O)c2ccc(-c3ccccc3)cc2)CC1	nt	?	-35	nt	11µM*	nt
Cc1cc(C)c(NS(=O)(=O)c2cc(-c3onc(C)c3C)ccc2C)c(C)c1	-16%	4%	-62*	nt	nt	-15%
Cc1sc2nc(SCC(=O)NCc3ccco3)n(Cc3ccccc3)c(=O)c2c1C	-26%	-14%	-15	0%	2.2µM*	nt
Cc1cnc(C(=O)Nc2nnc(C)s2)cn1	-2%	12%	15	-5%	-7%	-4%
O=C(/C=C/Nc1ccc(Br)cc1F)c1ccco1	-6%	10µM*	-37	-5%	-6%	-15%
Cc1cc(=O)oc2cc(NC(=O)c3cccc(Br)c3)ccc12	-9%	32%	-74*	10%	0%	-12%
Cc1ccc(S(=O)(=O)NC(=O)N(CCC#N)Cc2ccccc2)cc1	1%	9%	-25	7%	13%	i
O=C(CCN1N=C(c2ccccc2)CCC1=O)NC1CCCCC1	-13%	5%	-77*	nt	nt	-19%
CCn1c2ccccc2c2cc(/C=N/n3cn[nH]c3=S)ccc21	nt	-3%	-31	nt	11µM*	nt
CCCCc1c(-c2ccccc2OC)ncn1CCc1ccccc1	?	?	-33	nt	nt	i
O=C1CSC(c2cccs2)N1c1nncs1 (stereo not drawn)	nt	nt	10	nt	nt	nt
CC1Sc2ccc(S(=O)(=O)N3CCC(C(=O)N(C)Cc4ccco4)CC3)cc2NC1=O (stereo not drawn)	-6%	?	-20	nt	?	-20%
CCCCNC(=O)C1(C)CCCCN1Cc1ccccc1-c1ccccc1 (stereo not drawn)	4%	-31%	0	nt	nt	i
Cc1cccc(C(C)C)c1NC(=O)c1c(-c2ccccc2)noc1C	nt	40%	-62*	13%	14%	nt
COc1ccc2c(c1)CCO[C@]21O[C@H](CCO)C[C@H](O)[C@H]1O	6%	-6%	26	nt	nt	i
Cc1ccc(Cl)c(N/C=C/C(=O)c2ccccc2)c1	nt	33%	134	-10%	-5%	nt
COc1cc(-c2oc3cc(O)ccc3c(=O)c2O)ccc1O	0%	41%	nt	-2%	nt	?
CCCN1CNc2c(c(=O)[nH]c(=S)n2CCc2c(OC)cccc2OC)C1	-13%	nt	nt	nt	nt	i
COc1cccc(OCCCOc2ccc([N+](=O)[O-])cc2Cl)c1	9%	-4%	1	0%	-2%	-4%
